# Screening data from PubChem BioAssay.
# In the library only some 0.64% were active in any assay of this set; here they are far more common.
# PDI turbidity: PDI (human) enzyme inhibition; 350,000 compounds, 0.052% hits; AID 588391; P07237; inhibition, % at 10 µM; PDI insulin aggregation turbidity, A650, 90 min;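 active means mean inhibition across replicates of 30% or more, whatever share of single replicates reach that level; inconclusive means mean inhibition below 30% while every single replicate reaches 30%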
# Target sequence (P07237 whole entry, looked up): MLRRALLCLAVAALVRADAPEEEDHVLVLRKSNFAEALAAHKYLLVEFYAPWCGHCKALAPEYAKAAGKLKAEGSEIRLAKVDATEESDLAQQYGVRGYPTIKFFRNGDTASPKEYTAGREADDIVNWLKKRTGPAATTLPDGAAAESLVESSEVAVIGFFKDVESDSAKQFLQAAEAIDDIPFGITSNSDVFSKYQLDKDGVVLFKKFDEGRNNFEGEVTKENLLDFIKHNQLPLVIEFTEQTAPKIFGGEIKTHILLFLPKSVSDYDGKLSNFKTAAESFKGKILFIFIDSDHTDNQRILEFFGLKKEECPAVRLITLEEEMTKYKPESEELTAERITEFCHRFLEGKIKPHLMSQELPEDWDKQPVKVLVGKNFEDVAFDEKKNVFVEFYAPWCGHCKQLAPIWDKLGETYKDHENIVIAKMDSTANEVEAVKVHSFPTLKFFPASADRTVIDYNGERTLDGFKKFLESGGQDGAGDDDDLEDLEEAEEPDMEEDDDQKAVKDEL
# PvdQ inh: blocks Pseudomonas aeruginosa PvdQ acylase activity; AID 488965; 340,000 compounds, 0.063% hits; purified PvdQ acylase, fluorescence plate reader; inhibition, % at 10 µM; in the data active means inhibition above about 30%, passing the limit was not always enough; inconclusive means no clear call, values can overlap the other calls;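 further: 0% = vehicle neutral wells and 100% = reference inhibitor wells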
# ERp5 block: ERp5 (human) disulfide isomerase inhibition. ERp5 insulin aggregation, absorbance 650 nm, 90 min. inhibition, % at 9.99 µM. 350,000 compounds, 0.05% hits. AID 651711;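 active means mean replicate inhibition above about 25%, with every replicate also reaching it, limit read from the data, passing the limit was not always enough; inconclusive means only one of those two criteria met; inactive means neither criterion met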
# Vif inh: blocks HIV Vif function | AID 602346 | inhibition, % at 7.49 µM | HEK293T cells, Vif self-association by quenched fluorescence, imaging, 24 h | 340,000 compounds, 0.35% hits; in the data active means inhibition above about 50%, passing the limit was not always enough; inconclusive means no clear call, values can overlap the other calls; inactive means below about 31%
# AI-2 QS modul: modulators of Vibrio harveyi AI-2 quorum sensing system; Vibrio harveyi JMH597 AI-2 luminescence/OD600 ratio, 9 h; stronger effect = lower value; strain lacks LuxN and CqsS sensors; 0 = neutral-control median; activity change, % at 7.5 µM; 300,000 compounds, 0.4% hits; AID 2094; in the data active means activity change below about -75%, passing the limit was not always enough; inconclusive means no clear call, values can overlap the other calls;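 further: luminescence divided by OD600 gain over 9 h not by final OD600 alone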
# JMH597 growth rt: retest: blocks Vibrio harveyi JMH597 growth; 750 compounds, 1% hits; growth inhibition, % at 7.5 µM; OD600 absorbance, 9 h; lacks LuxN and CqsS sensors; shares compounds with AI-2 QS modul;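 active means every replicate shows growth inhibition above 50%; inconclusive means at least half, but not all, replicates pass that cutoff; inactive means fewer than half of replicates pass it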
# BB721 lum counter: retest counter-screen: lowers luminescence of constitutive-QS Vibrio harveyi BB721 | 750 compounds, 95% hits | 9 h | inhibition, % at 7.5 µM | shares compounds with AI-2 QS modul;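 active means inhibition above about 80% in every replicate, not just on average, limit read from the data; inconclusive means at least half of replicates past the limit, but not all; inactive means fewer than half of replicates past the limit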
# BB721 growth: retest Vibrio harveyi BB721 growth inhibition; OD600 absorbance, 9 h; shares compounds with AI-2 QS modul; growth inhibition, % at 7.5 µM; 750 compounds, 3% hits; AID 2728;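 active means every replicate shows growth inhibition above 50%; inconclusive means at least half but not all replicates above 50% inhibition; inactive means under half of replicates above 50% inhibition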
# AI-2 QS JMH597: Vibrio harveyi AI-2 signaling luminescence modulation – JMH597 strain, confirmation; inhibition, % at 7.5 µM; AID 2736; shares compounds with AI-2 QS modul; Vibrio harveyi JMH597 AI-2 quorum sensing luminescence, 9 h; luxN and CqsS knockout, AI-2 only; 750 compounds, 97% hits;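 active means every replicate shows more than 75% inhibition of signal versus neutral control wells; inconclusive means half to three quarters of replicates exceed 75% inhibition; inactive means fewer than half of replicates exceed 75% inhibition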
# Starred values were filed as active, the others as inactive; ? = inconclusive; . = not tested or not shown.
SMILES,PDI turbidity,PvdQ inh,ERp5 block,Vif inh,AI-2 QS modul,JMH597 growth rt,BB721 lum counter,BB721 growth,AI-2 QS JMH597
C[C@@H]1CCCCO[C@@H](CN(C)S(=O)(=O)c2cn(C)cn2)[C@@H](C)CN([C@@H](C)CO)C(=O)c2cc(NS(C)(=O)=O)ccc2O1,.,.,6,.,.,.,.,.,.
O=C1COc2ccc(C(=O)COC(=O)Cc3ccsc3)cc2N1,7,-13,0,2,-85*,27,95*,11,97*
O=S(=O)(N/N=C\C=C\c1ccccc1)c1ccc(Cl)cc1,-1,-23,.,.,-94*,41,99*,27,100*
COc1ccc(N=C2SCC(c3ccccc3)=NN2C)cc1,-4,-11,-1,2,-87*,51,90*,146,95*
CCCCOC(=O)C(C#N)c1nc2ccccc2nc1N1CCOCC1 (stereo not given),-7,-10,.,4,23,.,.,.,.
COc1ccc(CN(C)C[C@@H]2Oc3ccc(NC(=O)Nc4c(C)noc4C)cc3C(=O)N([C@H](C)CO)C[C@H]2C)cc1,.,.,1,.,.,.,.,.,.
C[C@@H]1CN([C@H](C)CO)C(=O)Cc2cc(NC(=O)C3CC3)ccc2O[C@@H]1CN(C)CC1CCCCC1,.,.,-2,.,.,.,.,.,.
O=C(c1cccs1)N1CCCC1,-8,-13,.,0,29,.,.,.,.
COc1ccc(CNC(=S)Nc2cccc(Cl)c2)cc1,3,.,0,53*,-84*,0,95*,7,95*
CCCOC(=O)c1ccc(NS(=O)(=O)c2cccs2)cc1,0,8,.,-7,-86*,16,89*,-22,99*
COc1cccc(-c2ccc3n(c2=O)C[C@H]2[C@H](CO)[C@@H](C(=O)N4CCOCC4)N[C@@H]32)c1,.,.,-2,.,.,.,.,.,.
O=C1Nc2ccccc2C1Cc1ccccc1 (stereo not given),9,-8,2,-10,19,.,.,.,.
COc1cccc(S(=O)(=O)N2CCC3(CC2)CN[C@@H](CO)c2c3c3ccc(OC)cc3n2C)c1,.,.,2,.,.,.,.,.,.
O=C(NCCNC(=O)Nc1ccc(Cl)cc1)Nc1ccc(Cl)cc1,-17,-13,7,-1,.,.,.,.,.
Cc1ccc(CSc2nnc(-c3cccnc3)n2N)cc1,-4,-9,.,4,-90*,-8,96*,-1,97*
CN(C)S(=O)(=O)c1ccc(NC(=O)/C=C/c2ccccc2Cl)cc1,9,-12,.,-2,-93*,.,.,.,.
Clc1cccc(OCc2nc(-c3ccncc3)no2)c1,4,-5,4,3,-88*,10,96*,-11,97*
C[C@H]1CN([C@@H](C)CO)C(=O)c2cccc(NC(=O)c3cnccn3)c2O[C@@H]1CN(C)Cc1ccc2c(c1)OCO2,.,.,-1,.,.,.,.,.,.
C[C@@H]1CN([C@H](C)CO)C(=O)c2cc(NC(=O)CCC(F)(F)F)ccc2O[C@@H](C)CCCCO[C@@H]1CN(C)C(=O)c1ccccc1,.,.,0,.,.,.,.,.,.
C[C@H](CO)N1C[C@H](C)[C@@H](CN(C)C(=O)CCC(F)(F)F)OCCCC[C@H](C)Oc2ccc(NC(=O)c3ccccc3)cc2C1=O,.,.,-6,.,.,.,.,.,.
Clc1ccc2oc(SCc3cccnc3)nc2c1,0,-13,0,9,-81*,1,97*,15,96*
c1ccc2oc(SCc3cn4ccccc4n3)nc2c1,-2,-7,4,4,-78*,3,92*,3,95*
COc1ccc(Cl)cc1N(CC(=O)N1CCCC1)S(C)(=O)=O,-1,-16,2,0,?,-12,-7,6,-7
COc1ccc(CSc2nc3ccccc3[nH]2)cc1,7,-8,.,.,-85*,21,92*,-14,96*
CN(C(=O)c1ccc2c(c1)CCN2S(C)(=O)=O)c1ccccc1,-5,-15,-3,22,4,.,.,.,.
SMILES,PDI turbidity,PvdQ inh,ERp5 block,Vif inh,AI-2 QS modul,JMH597 growth rt,BB721 lum counter,BB721 growth,AI-2 QS JMH597
CN1C(=O)c2cc(NC(=O)C3CCCC3)ccc2OC[C@@H]2O[C@@H](CC(=O)NCc3ccccc3F)CC[C@@H]21,.,.,-2,.,.,.,.,.,.
COc1ccc(C(=O)NC(=S)Nc2ccc3oc(=O)ccc3c2)cc1,-14,1,1,-1,8,.,.,.,.
C[C@@H]1CN([C@H](C)CO)C(=O)c2cc(NC(=O)CCN3CCOCC3)ccc2O[C@@H]1CN(C)Cc1ccc(-c2ccccc2)cc1,.,.,-5,.,.,.,.,.,.
COc1ccc(NC(=O)Cn2nc(C)c3ccccc3c2=O)cc1,-3,-21,3,-1,-92*,5,97*,-2,98*
Cc1ccccc1S(=O)(=O)NCC[C@H]1CC[C@H](NC(=O)C2CCC2)[C@H](CO)O1,.,.,-13,.,.,.,.,.,.
Cc1ccc(NC(=O)Cn2nc(C)c3ccccc3c2=O)cc1F,-2,-6,.,-5,-93*,-1,99*,-10,99*
CN(C)S(=O)(=O)c1ccc(NC(=O)CSc2ncnc3ccccc23)cc1,0,7,.,-2,-86*,4,92*,6,94*
Cc1ccc(NC(=O)CCCC2CCCCC2)c(O)c1,21,-7,-1,-3,-91*,-16,97*,1,98*
CN1CCCCN2[C@H](CO)[C@@H](c3ccc(-c4ccc(F)cc4)cc3)[C@@H]2C1,.,.,-6,.,.,.,.,.,.
CCOC(=O)N1CCC(NC(=O)C2CCN(C(=O)c3cc4oc(C)cc4n3Cc3c(F)cccc3Cl)CC2)CC1,9,3,2,-16,6,.,.,.,.
CN(C)CC(=O)N[C@H]1CC[C@H](CCNC(=O)C2CC2)O[C@H]1CO,.,.,3,.,.,.,.,.,.
CNC[C@H]1Oc2c(NC(=O)Nc3ccc4c(c3)OCO4)cccc2C(=O)N([C@H](C)CO)C[C@H]1C,.,.,-2,.,.,.,.,.,.
CCCNC(=O)Nc1ccc2c(c1)C(=O)N(C)C[C@H](OC)[C@@H](C)CN(Cc1cccnc1)[C@H](C)CO2,.,.,-4,.,.,.,.,.,.
CCCCCC(=O)NC(=S)Nc1ccc2oc(=O)ccc2c1,0,-7,3,2,-90*,19,99*,40,98*
O=C(NCC[C@H]1CC[C@H](NC(=O)C2CCC2)[C@@H](CO)O1)c1ccc(F)cc1,.,.,-9,.,.,.,.,.,.
Clc1cccc(OCc2nnc(-c3ccccc3Br)o2)c1,5,4,0,-2,-90*,?,97*,82*,98*
Cc1noc(C)c1NC(=O)Nc1cccc2c1O[C@H](CN(C)CC1CC1)[C@H](C)CN([C@H](C)CO)C2=O,.,.,0,.,.,.,.,.,.
COC(=O)c1ccc(NC(=S)N2CCN(C)CC2)cc1,0,-1,1,-1,-3,.,.,.,.
O=C1CCN(Cc2ccccc2)CCN1[C@H](CO)Cc1ccccc1,4,-11,.,-2,10,.,.,.,.
